ELG1 DNA repair = qHTS screen for small molecules that inhibit ELG1-dependent DNA repair in human embryonic kidney (HEK293T) cells expressing luciferase-tagged ELG1; HEK293T ELG1-luciferase reporter, luminescence, 16 h; DNA damage induced by 5-fluorouridine; Potency, µM (highest dose often 46.1 µM), most hits filed as inhibitors; actives 2.3% (n = 330,000); note: nearly all actives have a fitted effect of over 55% in size
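Luminescence from the luciferase reporter, measured 30 min after ONE-Glo reagent at room temperature, was the read-out. Beforehand, 2,000 cells per well were exposed for 16 hr at 37 °C to 5-fluorouridine together with compound or vehicle.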
RORgamma inh = qHTS for inhibitors of ROR gamma transcriptional activity. Potency, µM (series often up to 53.6 µM), usual class: inhibitors. Drosophila S2 Gal4-RORgamma UAS-luciferase reporter, 20 h. actives 5.4% (n = 310,000). Nuclear receptor ROR-gamma (Mus musculus), P51450; note: nearly all actives have a fitted effect of over 60% in size
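Drosophila Schneider cells stably carrying a metallothionein-driven Gal4 DBD–ROR gamma fusion and a UAS-Photinus luciferase reporter were exposed to compound for 1 hr, then induced with copper sulfate (700 uM final) for 20 hr at ambient temperature before luminescence reading.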
TSHR antag = Antagonists of the Thyroid Stimulating Hormone Receptor: HTS campaign | activity change, negative = inhibition, % at 11.5 µM | AID 504810, 2011 | actives 0.2% (n = 330,000) | TSHR-expressing cells, TSH-stimulated cAMP HTRF, 2 h; active compounds read low;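 active = activity change below a set negative limit, meaning inhibition stronger than a set level, cut at about -70% in these data; inconclusive = activity change between two set negative limits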
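Antagonism was scored as loss of TSH-driven cAMP in TSHR cells, stimulated with 4nM TSH (EC80) for 2 hours at 37 deg C and detected by homogeneous HTRF competition immunoassay.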
Gal4-VP16 FLuc = VP16 counterscreen qHTS for inhibitors of ROR gamma transcriptional activity; Drosophila S2 Gal4-VP16 UAS-luciferase, luminescence, 20 h; actives 3.5% (n = 310,000); Potency, µM (top dose mostly 53.6 µM), usual class: inhibitors; AID 2546, 2010;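 note: Gal4-VP16 expression switched on by copper sulfate through the metallothionein promoter; nearly all actives have a fitted effect of over 50% in size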
B2AR arrestin = qHTS assay of beta-arrestin-biased ligands of beta2-adrenergic receptor | beta-arrestin recruitment to beta2AR, cell-based reporter | Potency, µM (highest dose often 46.1 µM), usual class: activators | actives 0.02% (n = 330,000) | Beta-2 adrenergic receptor (Homo sapiens), P07550; note: nearly all actives have a fitted effect of over 65% in size
Target sequence (P07550 whole entry, looked up): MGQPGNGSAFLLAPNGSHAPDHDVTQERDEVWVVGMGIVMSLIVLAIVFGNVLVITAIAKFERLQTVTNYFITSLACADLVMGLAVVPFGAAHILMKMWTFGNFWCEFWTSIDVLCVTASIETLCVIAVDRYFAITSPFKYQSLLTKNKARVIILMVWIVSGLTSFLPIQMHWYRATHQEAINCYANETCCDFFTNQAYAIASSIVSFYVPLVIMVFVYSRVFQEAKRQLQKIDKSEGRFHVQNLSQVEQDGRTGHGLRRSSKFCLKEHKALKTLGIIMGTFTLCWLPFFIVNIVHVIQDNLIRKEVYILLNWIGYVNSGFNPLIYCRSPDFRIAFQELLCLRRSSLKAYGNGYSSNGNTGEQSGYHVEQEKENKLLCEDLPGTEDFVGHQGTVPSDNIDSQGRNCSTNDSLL
Hits are given with their value; - = inactive; ? = inconclusive; . = not tested or not shown; [ ] = dose if it differs, or a comment. This is a sample that favours compounds with a hit; in the whole collection about 7.5% have one here. Unless noted, calls come from the whole dose curve; as a rule, active = well fitted curve in the direction sought with a large enough effect; inconclusive = small, poorly fitted or top-dose-only effect, or another doubt; inactive = no such curve, though single readings can be large; an effect the other way counts as inactive or inconclusive.

SMILES	ELG1 DNA repair	RORgamma inh	TSHR antag	Gal4-VP16 FLuc	B2AR arrestin
Cc1ccc(COC(=O)Cc2coc3cc(O)ccc23)cc1	-	5.6µM	-	7.1µM	-
Cc1cccc(-n2c(Cc3ccccc3)n[nH]c2=S)c1	-	3.98µM	-	14.1µM	-
O=C(CN1CCN(c2cccc(Cl)c2)CC1)NC1CCCc2ccccc21 (centres undefined)	-	-	-	-	-
C#CCOc1ccc(C(=O)N(C)c2ccccc2I)cc1	.	-	.	-	.
CC[N+]1(C)[C@@H]2CC[C@H]1CC(OC(=O)[C@H]1CCC(C(=O)OC3C[C@H]4CC[C@@H](C3)[N+]4(C)CC)(c3ccccc3)c3ccccc31)C2 (some centres undefined)	-	.	-	.	-
O=C(OCc1nnc(-c2ccc(Cl)cc2)o1)c1ccncc1	-	-	-	-	-
COc1ccc(OC)c(N=c2ssnc2Cl)c1	-	17.8µM	-	?	-
Cn1c(CC(=O)Nc2ccc(Cl)cc2)nnc1SCC(=O)N1CCOCC1	-	-	-	-	-
CN(C)S(=O)(=O)c1ccc(NC(=O)N2CCN(c3cccc(C(F)(F)F)c3)CC2)cc1	?	?	-	10µM	-
CN(/N=C/c1cc(Br)cc(Br)c1O)c1cccc(C(F)(F)F)n1	7.3µM	-	-	?	-
O=C(O)CCS(=O)(=O)c1nc(-c2cccs2)cc(C(F)(F)F)n1	-	?	-	?	-
c1ccc(CNc2ncnc3ccccc23)cc1	?	-	-	11.2µM	-
Cc1ccc(C)c(NC(=S)Nc2ncccc2C)c1	?	3.55µM	-	?	-
CCc1ccc(-c2nc(CN3CCC(C(=O)NCc4ccccc4OC)CC3)c(C)o2)cc1	-	?	-	20µM	-
O=C(O)c1c(Sc2ccccc2)c2cc(Cl)ccc2n1Cc1ccc(Cl)cc1	.	-	.	-	.
Nc1c(C(=O)c2ccccc2)sc2snc(SCC(=O)c3ccccc3)c12	-	11µM	-	13µM	-
Cc1nc2ccc3nc(NC(=O)C4COc5ccccc5O4)sc3c2s1 (centres undefined)	-	-	-	?	-
O=C(C1CCN(S(=O)(=O)c2ccc3c(c2)OCCO3)CC1)N1CCc2ccccc21	23.1µM	-	-	-	-
COc1ccccc1N1CCN(C(=O)c2cc3c(=O)n(C)c4ccccc4c3n2C)CC1	16.4µM	-	-	-	-
O=C(NCC(=O)N(c1ccc(F)cc1)C(C(=O)NCC1CCCO1)c1ccccc1)c1ccco1 (centres undefined)	-	-	-	-	-
O=C(OCc1cccc([N+](=O)[O-])c1)c1ccc[nH]c1=O	-	-	-	-	-
O=S(=O)(c1ccccc1)N1CCC2(CCCN(c3ccccn3)C2)CC1	.	-	.	-	.
C/C(N)=C(/C#N)C(=O)COC(=O)CSc1ccccc1	-	-	-	-	-
CC(=O)OCC1C2CC[C@H]3C(OCc4ccc(F)cc4C(F)(F)F)OC[C@]4(C)[C@H]3C2=C(CN4C(=O)OC(C)(C)C)[C@H](C)C1COC(C)=O (some centres undefined)	.	-	.	-	.
CCCn1c(C(C)Nc2nc(-c3cccc(Br)c3)cs2)nc2ccccc21 (centres undefined)	?	4.47µM	-	?	-
SMILES	ELG1 DNA repair	RORgamma inh	TSHR antag	Gal4-VP16 FLuc	B2AR arrestin
COc1cc(N2Cc3ccccc3C2)ccc1C=O	?	0.35µM	-	0.4µM	-
CC(=O)N1C2(C=CC1(C)C(=O)NCCN1CCOCC1)CCCCC2 (centres undefined)	.	-	.	-	.
CCOc1cccc(C(=O)NC(=S)Nc2ccc(N3CCN(CC)CC3)cc2)c1	?	11µM	-	?	-
Cc1ccccc1C1CC(=O)Oc2ccc(O)cc21 (centres undefined)	.	-	.	-	.
O=C(NC1CC2CCCC(C1)N2C(=O)Nc1ccc(F)cc1)c1ccccc1 (centres undefined)	-	-	-	-	-
CCOc1cc(/C=N/NC(=S)Nc2ccccc2C(F)(F)F)ccc1OCC(=O)N1CCOCC1	11.6µM	1.41µM	-	1.41µM	-
Cc1ccc(NCC(=O)N/N=C\c2ccc[nH]2)cc1	-	6.31µM	-	?	-
O=C(CCl)Nc1ccc2c(c1)OCO2	-	17.8µM	-	-[10 µM]	-
CCCCCCCC1=CC2=CC(=O)C(C)(O)C(=O)C2=CN1CCCC (centres undefined)	.	-[10 µM]	.	-[10 µM]	.
O=C1CC(c2ccccc2)Oc2cc(O)cc(O)c21 (centres undefined)	?	-	-	-	-
S=C(Nc1ccccc1Cl)NC1CCCCCC1	-	3.5µM	-	10µM	-
O=[N+]([O-])c1ccc(/C=C/c2ccc3cccc(O)c3n2)cc1	?	2.5µM	-	?	-
O=C(Nc1ccccc1)/C(=C/c1ccccc1)c1ccccc1	10.3µM	-	-	-	-
Cc1cccc(NC(=S)NC2CC3CCCC(C2)N3Cc2ccco2)c1 (centres undefined)	-	11µM	-	?	-
CCCc1cc(NC(=O)CCl)n(-c2ccccc2)n1	?	?	-	20µM	-
CC(=O)Nc1cccc(NC(=O)Nc2cccc3ccccc23)c1	-	-	-	-	-
O=c1c(-c2ccccc2)nc2cnc(Oc3cccc(Cl)c3)nc2n1C[C@H]1CCCO1	.	-	.	-	.
CCN1/C(=C(\O)c2ccccc2)C(=O)c2ccccc2S1(=O)=O	?	10µM	-	?	-
C=CCC[C@@H](Cc1ccc(F)cc1)C(=O)OC[C@H](Cc1c[nH]c2ccccc12)NC(=O)[C@H](CC=C)CC(=O)NCCO	?	.	-	.	-
COCCNc1ncnc2ccc(-c3ccc(N(C)C)cc3)cc12	.	?	.	-	.
CCOC(=O)c1nc(C)sc1-c1ccnn1S(=O)(=O)c1ccc(C)cc1	-	-	-78	-	-
Cc1ccccc1NC(=S)N1CCCCCC1	-	11.2µM	-	-	-
Cn1c(SCC(=O)NC2CCCCC2)nnc1-c1ccccc1O	-	-	-	-	-
COc1cccc(/C=C/c2ccc3cccc(O)c3n2)c1	?	3.5µM	-	11µM	-
COc1ccc(OC)c(NC(=S)NCc2cccs2)c1	-	14µM	-	?	-
SMILES	ELG1 DNA repair	RORgamma inh	TSHR antag	Gal4-VP16 FLuc	B2AR arrestin
O=C1CCCC=C1[C@@H](O)COCc1ccccc1	.	-[10 µM]	.	-[10 µM]	.
O=C(CCCN1C(=O)/C(=C/c2ccccc2Cl)SC1=S)NNC(=O)c1ccncc1	?	?	-	10µM	-
COc1ccc(NC(=O)COC(=O)C2CC(=O)N(c3ccc(C)cc3)C2)cc1 (centres undefined)	-	-	-	-	-
CC1CC1C(=O)Nc1nc(-c2ccccn2)cs1 (centres undefined)	-	11.2µM	-	?	-
S=c1[nH]ncn1/N=C/c1ccc(Br)cc1	?	2.2µM	-	4µM	-
CCNC(=S)Nc1cc(C)ccn1	?	2.51µM	-	5.62µM	-
COc1ccc2oc(=O)c(C(=O)Nc3ccccc3O)cc2c1	?	8.9µM	-	?	-
